Screening data deposited in PubChem by several laboratories.
Rows were chosen to be rich in hits. Some 3.6% of all compounds tested hit in one or more screens of this group.
Myeloid diff MLP: promotes myeloid progenitor differentiation | calls only at 10 µM | 1% of 360,000 active | ER-HoxA9 myeloid progenitors, lysozyme-GFP differentiation, flow cytometry;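 active = normalized GFP-positive differentiation at or above the plate's own cutoff, the solvent-only control mean plus 3 SD; inconclusive = no clear call, values can overlap the other calls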;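 note: cells exposed to compound for four days before flow analysis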
NRP1-CendR mod: NRP-1/CendR interaction modulation; FAM-RPARPAR peptide binding to NRP-1, fluorescence polarization; 0.85% of 360,000 active; inhibition, % at 25 µM;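 active = inhibition or corrected inhibition above about 18%, plus a signal ratio from 0.5 to 1.5, limit read from the data, passing the limit was not always enough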
NadD inh: inhibitors of Staphylococcus aureus NadD; 0.78% of 360,000 active; purified NadD enzyme, colorimetric absorbance read-out; inhibition, % at 20 µM; in the data active = inhibition above about 26%
FAS-TE inh: inhibitors of human fatty acid synthase thioesterase domain; 0.67% of 360,000 active; P49327; inhibition, % at 15 µM; recombinant FAS-TE, OMFH fluorogenic substrate, fluorescence endpoint; AID 602261;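 active = compounds whose normalised, plate-corrected inhibition of enzyme fluorescence in the single-dose primary screen is 50% or more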;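 note: 0% = DMSO with enzyme and 100% = substrate without enzyme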
CRFBP-R2 block: blocks CRF-induced signaling of the CRF-BP/CRF-R2 complex | HEK293 CRF-R2/CRF-BP, CRF-induced calcium fluorescence | inhibition, % at 11.8 µM | 0.59% of 350,000 active;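 active = inhibition of the ligand-induced calcium signal above about 50% at the single tested concentration, limit read from the data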
Starred values were filed as active, the others as inactive; i = inactive; ? = inconclusive; . = no result shown; + = active, no number.

SMILES	Myeloid diff MLP	NRP1-CendR mod	NadD inh	FAS-TE inh	CRFBP-R2 block
CCOC(=O)N1CCN(C(=O)CSc2ccc3nnc(-c4ccncc4)n3n2)CC1	i	-2.0	-0.5	-2.1	5.5
CCc1ccccc1NC(=O)C(Cc1ccccc1)c1nn[nH]n1 (stereo not drawn)	i	8.6	-0.9	-5.1	-1.7
COc1cccc(CC(=O)OCC(=O)N(C)CC(=O)Nc2ccccc2Cl)c1	i	19.9*	0.8	2.1	6.3
Cc1ccccc1CNC(=O)c1ccccc1C	i	12.7	-4.2	-1.3	5.7
CC(Oc1cccc(Cl)c1)C(=O)NCc1ccc(S(N)(=O)=O)cc1 (stereo not drawn)	i	30.4*	-3.0	-6.6	0.7
Cc1ccc(C2=Nn3c(COc4ccc(Cl)cc4)nnc3SC2CC(=O)O)cc1 (stereo not drawn)	i	-12.9	2.8	0.1	-2.9
O=C(/C=C/c1cccc(Br)c1)OCC(=O)N1CCN(c2ccccc2)CC1	i	27.1*	-7.7	11.0	14.0
OC(c1ccccc1)c1nc(-c2cccc(C(F)(F)F)c2)cs1 (stereo not drawn)	i	10.0	1.1	26.9	.
COc1ccccc1-c1c(C)nn2c(N3CCCCCC3)cc(C)nc12	i	-8.9	6.7	8.3	30.2
O=C(NCc1ccco1)c1ccccc1NS(=O)(=O)c1ccc(Cl)s1	i	-16.8	1.9	0.4	20.2
CS(=O)(=O)Nc1ccc(F)cc1	i	-8.3	4.1	-1.7	.
COc1cccc(OCc2cc(C(=O)N3CCC(c4ccncc4)CC3)no2)c1	+	6.9	-5.6	-3.2	-12.9
CCOC(=O)c1ccc(NC(=O)C2CC3CCC2C3)cc1 (stereo not drawn)	i	13.2	-10.7	11.9	-9.1
CN(Cc1ccccc1)c1nc(N)c([N+](=O)[O-])c(NCc2ccccc2)n1	i	22.2*	7.1	36.0	11.9
O=C(NN=C1CCC(c2ccccc2)CC1)c1cc2c(s1)CCCC2 (stereo not drawn)	i	-2.9	-3.1	-8.8	-29.5
CN(C)CCNC(=O)c1sc2nc(-c3ccccc3)cc(C(F)(F)F)c2c1N	+	-43.6	-3.8	-6.3	-31.6
Cc1ccccc1CSCC(=O)NC(=O)NCc1ccco1	i	-10.5	0.7	0.8	2.7
NC1=C(Cl)C(=O)c2ccccc2C1=O	i	26.9*	-2.6	1.4	1.6
N=C1/C(=C/c2ccc(-c3cccc(C(=O)O)c3)o2)C(=O)N=C2SC=C(c3ccccc3)N12	i	-143.1	60.9*	12.2	-4.6
COC(=O)c1sc2cc([N+](=O)[O-])cc(SCC(C)C)c2c1N	+	-59.4	-6.9	-1.8	-155.6
Cc1c(N=C2N=C(NC(=O)NC(C)(C)C)c3ccccc32)c(=O)n(-c2ccccc2)n1C	i	9.8	7.3	-6.4	22.7
C[C@@H]1CN([C@@H](C)CO)C(=O)c2cc(Br)cnc2O[C@H]1CN(C)Cc1cccnc1	i	4.7	-5.1	-5.8	11.0
CCN(CC)S(=O)(=O)c1cc(NC(=O)C(C)N2CCc3ccccc32)ccc1C (stereo not drawn)	+	-14.7	0.2	18.4	17.1
COc1ccc([C@H]2C[C@H](O)[C@@H](n3cc(-c4ccc(F)cc4)nn3)CN2Cc2cccs2)cc1	?	-3.2	16.3	32.8	0.5
CC1C(c2ccc3c(c2)OCO3)c2cc3c(cc2OC1N1CCOCC1)OCO3 (stereo not drawn)	i	3.3	7.4	26.4	-10.4
SMILES	Myeloid diff MLP	NRP1-CendR mod	NadD inh	FAS-TE inh	CRFBP-R2 block
CCOC(=O)Oc1ccc2c(=O)c(Oc3cccc(C)c3)coc2c1	i	9.5	-7.8	-1.2	52.4*
CCOC(=O)c1c(-c2ccccc2)csc1NC(=O)/C(C#N)=C/c1ccc(OC)c(OC)c1	+	13.4	0.2	-1.2	-42.3
CN(C)C(CNC(=O)c1cccc(S(=O)(=O)Nc2ccc(SC(F)F)cc2)c1)c1ccccc1 (stereo not drawn)	i	2.2	7.0	-0.9	-6.1
O=C(CCn1nc(-c2ccc(Cl)cc2)ccc1=O)N1CCN(c2ccccc2)CC1	i	-3.8	0.6	51.3*	12.4
CN(C)CCNc1ncnc2c1sc1nc(-c3ccccc3)c3c(c12)CCCC3	+	1.5	9.5	12.6	21.5
Cc1ccc(S(=O)(=O)NNC(=O)C(=O)NNS(=O)(=O)c2ccc(C)cc2)cc1	i	16.9	0.6	-9.6	-2.0
COc1cc2c(cc1OC)C(c1cc(Br)ccc1F)N(C(=O)CCl)CC2 (stereo not drawn)	i	2.3	-3.8	21.1	-1.4
Cc1cccc(NS(=O)(=O)c2cccs2)c1	i	36.3*	-3.2	-5.4	14.6
O=C(NCC(c1cccs1)N1CCc2ccccc21)c1ccccc1 (stereo not drawn)	+	-0.5	-4.8	16.4	-5.2
CCOc1ccc(NC(=O)CN2C(=O)C(C)SC(C)C2=O)cc1 (stereo not drawn)	i	25.4*	-6.4	-4.4	1.9
CC(C)Cc1csc(NC(=O)c2ccc(Cl)cc2)c1C(=O)O	i	7.7	-9.7	-0.1	94.9*
C[C@H]1CCCCO[C@H](CN(C)Cc2ccncc2)[C@@H](C)CN([C@@H](C)CO)C(=O)c2cc(NS(=O)(=O)c3ccccc3)ccc2O1	i	-4.9	-8.3	-6.2	14.4
Cc1cccc(CCN2CCN=C2Nc2ccccc2)c1	i	27.1*	-24.1	-17.5	10.4
COC(C(=O)Nc1ccc(F)cc1)c1ccccc1 (stereo not drawn)	i	-5.4	6.0	-8.5	91.1*
O=C(C1CCCO1)N1CCN(C(=S)Nc2ccc(Cl)cc2)CC1 (stereo not drawn)	i	-32.1	1.8	-8.7	14.4
Cc1occc1C(=O)NC(C)CCc1ccccc1 (stereo not drawn)	i	24.5*	5.5	2.8	-30.0
Cc1ccc(Cn2c(C3CCCN3c3nc(-c4ccc(F)cc4)cs3)nc3cc(C(F)(F)F)ccc32)cc1 (stereo not drawn)	i	-20.3	8.0	20.3	8.7
COc1ccc(N2C(=O)C3[C@@H](C2=O)C2(Cl)C(Cl)=C(Cl)C3(Cl)C2(OC)OC)cc1 (stereo partly drawn)	i	26.8*	1.1	4.7	-16.2
CCn1c(C)cc(/C=C2\NC(=O)N(CC(=O)Nc3cccc(C)c3)C2=O)c1C	i	-25.9	43.3*	-14.2	7.9
O=C(NNC(=O)c1ccccc1Cl)c1cccnc1	i	22.8*	-0.6	-4.1	4.5
CCOC(=O)c1c(-c2cccc([N+](=O)[O-])c2)csc1NC(=O)CCCOc1ccccc1OC	i	33.1*	-4.7	26.2	31.3
CCCCCN(C(=O)CCC(=O)OCC(=O)N(C)Cc1ccc(C)cc1)c1c(N)n(CCCC)c(=O)[nH]c1=O	i	3.1	0.4	1.3	10.2
CC(=O)C1CCC2C3CCC4CC(=O)CCC4(C)C3C=CC12C (stereo not drawn)	i	8.5	-0.5	10.5	-18.3
N#C/C(=C/C1=C(N2CCOCC2)C(=C/c2ccc(Cl)cc2)/CC1)C(=O)Nc1ccccc1F	+	-53.1	20.0	-12.8	-15.8
CCC(=O)N1CCN(c2ccccc2NC(=S)NC(=O)c2cccc([N+](=O)[O-])c2)CC1	i	7.9	11.8	41.4	-32.7
